The text below walks through data of PubChem BioAssay (NCI).

The structures appear in SMILES notation. The panel holds about 83,000 compounds, 20% with a hit somewhere; the sample as a whole holds those more often.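 The endpoint reported here, percent growth, reads 100 for growth as untreated, 0 for no net growth and -100 for all cells dead.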 Calls of active or inactive are those of the source. The calls were made as follows: active = growth percent below 10; inactive = the rest.

In this experiment the test system is NCI/ADR-RES ovarian. Description: NCI-60 one-dose screen, 48 h (100 = growth as untreated, 0 = no growth, -100 = all killed). The conditions noted are these: 10 µM unless noted.
On to `COc1cc(Cn2c(SCCC(=O)Nc3ccc(F)cc3)nc3ccccc3c2=O)cc(OC)c1OC`, for which the growth was 83.5% (inactive). With `O=C(O)c1cn(C2CC2)c2cc(N3CCN(S(=O)(=O)c4ccc(Cl)c(Cl)c4)CC3)c(F)cc2c1=O` the figure was 53.5% (inactive).

`COc1cc(NCCCN=C(N)NC(N)=NC(C)C)c2ncccc2c1`: the growth was 98.8% (inactive). The value for `O=C(O)c1cccc([N+](=O)[O-])c1/C=C/c1ccccc1` was 103% (inactive); that for `NC(CC(N)C(=O)O)C(=O)O` (configuration not stated) was 107% (inactive). With `O=C(O)c1ccc(-n2c(=O)c3ccccc3c3ccccc3c2=O)cc1` the figure was 112% (inactive); with `COc1cc(Cn2c(SCC(=O)Nc3ccc(Cl)cc3)nc3ccccc3c2=O)cc(OC)c1OC`, 51.9% (inactive); with `CN(C)c1ncc(-c2ccc(C(F)(F)F)cc2)c(NC2CCCCCC2)n1`, 82.1% (inactive).

Turning to `Nc1c(C(=O)Nc2ccccc2)sc2nc3c(cc12)CCCCC3`, the growth was 2.18% (active). With `CCn1cc(C(=O)O)c(=O)c2cc(F)c(N3CCN(S(=O)(=O)c4c(C)cc(C)cc4C)CC3)cc21`, the growth was 84.8% (inactive). The value for `CCn1cc(C(=O)O)c(=O)c2cc(F)c(N3CCN(S(=O)(=O)c4ccc(Cl)cc4Cl)CC3)cc21` was 9.34% (active); that for `CCCC(C(=O)OCC)C(C)OC(=O)OCC` (configuration not stated) was 105% (inactive); that for `NC(=O)NC(=O)/C=C/C(=O)OCCCl` was 109% (inactive). Take `Cc1ccc(C2=NN(c3ccc(S(=O)(=O)NC(=O)NCc4ccccc4)cc3)C(c3ccc(N(C)C)cc3)C2)c(C)c1` (configuration not stated): the growth is 33.7% (inactive). With `COc1ccc(-c2cn[nH]c2-c2cc(OC)c3c(c2)OCO3)cc1` the figure was 5.12% (active).

Turning to `CCCCCCCCCCCCNC(=S)N/N=C/c1ccc(Cl)c(Cl)c1`, the growth was 113% (inactive). On to `Oc1ccc(Cl)cc1-c1cc(-c2ccc(Cl)cc2)n[nH]1`, for which the growth is 65.1% (inactive). With `COc1cc(NC(=O)CSc2nc3ccc(C)cc3c(=O)n2-c2ccccc2)cc(OC)c1OC` the figure was 75.5% (inactive); with `Clc1nc(-c2cccnc2)nc2sc3c(c12)CCCCCC3`, 106% (inactive). The value for `CCCCCCCCCCCCCCCCC(Br)C(=O)O` (configuration not stated) was 110% (inactive). Regarding `CCN(Cc1ccccc1)c1ccc(SC#N)cc1`, the growth was 81.9% (inactive). For the molecule `CCCCCC(=O)OCc1ccccc1`, the growth is 100% (inactive). Turning to `COc1ccc(S(=O)(=O)N2CCN(c3cc4c(cc3F)c(=O)c(C(=O)O)cn4C3CC3)CC2)c(OC)c1`, the growth was 102% (inactive). With `COc1cc2nc(N3CCC[C@@H](NC4=CC(=O)c5ccccc5C4=O)C3)nc(N)c2cc1OC` the figure was 99% (inactive); with `COc1ccccc1CNCCCN1C(=O)c2ccc3c4c(ccc(c24)C1=O)C(=O)N(CCCNCCCCNCCCCN)C3=O`, 62.2% (inactive); with `Cc1cc(C)c(S(=O)(=O)N2CCN(c3cc4c(cc3F)c(=O)c(C(=O)O)cn4C3CC3)CC2)c(C)c1`, 69.9% (inactive).

As for `COc1ccc(NC(=O)CSc2nc3ccccc3c(=O)n2-c2ccccc2C(F)(F)F)c(OC)c1OC`, the growth is 102% (inactive). With `CNC(C)=O` the figure was 102% (inactive); with `CCN(CC)P(=O)(N(CC)CC)N(CCCSC/C=C(\C)CC/C=C(\C)CCC=C(C)C)CCCN1CCN(C)CC1`, 106% (inactive).

Turning to `COc1ccc(NC(=O)CSc2nc3ccc(Cl)cc3c(=O)n2-c2ccccc2C(F)(F)F)c(OC)c1OC`, the growth is 72.4% (inactive). The value for `O=S(=O)(O)CCl` was 103% (inactive); that for `COc1ccc(OC)c(C(=O)c2oc3ccc(Br)cc3c2N)c1` was 15.1% (inactive); that for `COc1cc(NCCN=C(N)NC(N)=NC(C)C)c2ncccc2c1` was 99.4% (inactive). The value for `CC(=O)Nc1nc(C(=O)N2N=C(C)/C(=C/c3cccs3)C2=O)cs1` was 112% (inactive); that for `CC(C)[C@H](CO)Nc1nc(Nc2ccc(C(=O)NCCNS(=O)(=O)c3cccc4c(N(C)C)cccc34)c(Cl)c2)c2ncn(C(C)C)c2n1` was 94.5% (inactive); that for `CCn1cc(C(=O)O)c(=O)c2cc(F)c(N3CCN(S(=O)(=O)c4cccc5ccccc45)CC3)cc21` was 21.4% (inactive). The value for `O=C1Nc2ccc(Br)cc2C1=N/C=c1\[nH]c(=O)/c(=C/c2ccc(Cl)cc2)s1` was 104% (inactive).
